# Among all 650,000 compounds or so, about 6,800 (1%) were called active. Rule as the data show it: active = activation above about 4.9%; inactive = the rest. The full list was thinned out, with actives kept by preference.
# Target: G-protein coupled receptor 151 (Homo sapiens) (UniProt Q8TDV0)
# Assay: activates the human receptor GPR151, primary screen, cell-based, PathHunter beta-arrestin, luminescence (AID 1508602);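 also: 0% = median of compound wells and 100% = cells with positive control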
# Settings: PathHunter beta-arrestin GPR151 cells, at 11.2 µM, active compounds read high
# G-protein coupled receptor 151 (Homo sapiens), sequence (Q8TDV0 whole entry, looked up): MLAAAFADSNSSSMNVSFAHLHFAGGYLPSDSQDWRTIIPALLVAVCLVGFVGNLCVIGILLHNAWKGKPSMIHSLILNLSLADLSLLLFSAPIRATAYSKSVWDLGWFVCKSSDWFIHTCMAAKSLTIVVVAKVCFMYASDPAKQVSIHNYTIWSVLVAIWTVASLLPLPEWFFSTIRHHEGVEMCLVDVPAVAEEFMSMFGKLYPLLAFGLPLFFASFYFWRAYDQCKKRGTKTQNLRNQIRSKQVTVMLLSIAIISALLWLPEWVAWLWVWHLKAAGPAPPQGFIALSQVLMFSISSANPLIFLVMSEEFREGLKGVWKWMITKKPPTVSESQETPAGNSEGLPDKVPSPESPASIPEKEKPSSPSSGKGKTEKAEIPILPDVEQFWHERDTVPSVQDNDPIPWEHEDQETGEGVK
row,SMILES,activation
1,Cc1ccc(NC(=O)CSc2nc3cc4c(cc3cc2C#N)OCCO4)cc1,-1.17% (inactive)
2,CN1CCN(CC(O)COCc2ccc3c(c2)OCO3)CC1 (configuration not stated),10.1% (active)
3,CSCCC(NC(C)=O)C(=O)OCC(=O)Nc1nnc(C(C)C)s1 (configuration not stated),-1.34% (inactive)
4,CCOc1ccc(-n2c(C)nc3cc(C(=O)NCC(OCC)OCC)ccc32)cc1,-0.917% (inactive)
5,CCN(CC)C(=O)C1c2ccccc2C(=O)N(CCOC)C1c1c[nH]c2ccccc12 (configuration not stated),-0.555% (inactive)
6,O=C1N(CC2CCCCC2)CCN1c1ccc(C(F)(F)F)cn1,-0.812% (inactive)
7,Cc1cc2c(cc1S(=O)(=O)CCC(=O)Nc1ccccc1Cl)OCC(=O)N2,12% (active)
8,O=C(Nc1ccc2oc(-c3ccccc3F)nc2c1)c1cc(I)ccc1Cl,-1.58% (inactive)
9,CCN1CCN(c2cc(Nc3cc(OC)c(OC)c(OC)c3)c3c4c(onc24)-c2ccccc2C3=O)CC1,-0.784% (inactive)
10,COc1ccc(Cl)cc1NC(=O)C1c2cc(OC)c(OC)cc2C(=O)N(C)C1c1ccc(OC)c(OC)c1 (configuration not stated),4.36% (inactive)
11,N#Cc1ccccc1CSc1nc2ccccc2o1,-1.07% (inactive)
12,CCc1ccc(S(=O)(=O)NCCOc2cc(N3CCOCC3)ncn2)cc1,5.88% (active)
13,Cc1csc(Nc2ncnc(N)c2[N+](=O)[O-])n1,-0.642% (inactive)
14,O=C(c1ncoc1-c1cccs1)N1CCN(c2ccc(C(F)(F)F)cn2)CC1,0.0668% (inactive)
15,COc1cc2nc(-c3cccc(C(C)=O)c3)nc(Nc3ccc(N4CCOCC4)cc3)c2cc1OC,5.83% (active)
16,COC(=O)c1c(NC(=O)Nc2ccc(Cl)c(Cl)c2)sc2c1CCCC2,8.57% (active)
17,CC(=O)Nc1ccc2c(c1)CN(Cc1ccccc1)CO2,1.47% (inactive)
18,Cc1ccc(S(=O)(=O)Oc2ccc(/C=C3\SC(N)=NC3=O)cc2)cc1,-0.455% (inactive)
19,CCN(CC)C(=O)C1CCCN(c2cc(NCCN(C(C)C)C(C)C)nc(N)n2)C1 (configuration not stated),4.23% (inactive)
20,CC(C)Cn1cnc2c1c(=O)[nH]c(=O)n2CC(C)C,-1.78% (inactive)
21,Cn1c(SCCN2CCCCC2)nnc1C1CCN(C/C=C/c2ccco2)CC1,1.24% (inactive)
22,O=C(NNC(=S)NC(=O)c1ccccc1[N+](=O)[O-])c1ccc(O)cc1,-0.124% (inactive)
23,Cc1cccc(C)c1-n1c(=S)sc2c(=O)n(-c3cccc(Cl)c3)c(SCc3cccc([N+](=O)[O-])c3)nc21,-0.958% (inactive)

row,SMILES,activation
1,Cc1nc(NC(=O)CSc2nnc3c(C)cc4cc5c(cc4n23)OCCO5)sc1C,0.827% (inactive)
2,Cc1cc2nc(C3CCCCN3C(=O)c3cscn3)[nH]c2cc1C (configuration not stated),-0.0121% (inactive)
3,COc1ccc(S(=O)(=O)Oc2ccc(Cl)c3cccnc23)cc1OC,2.28% (inactive)
4,O=C1NC(=O)C(=Cc2cc([N+](=O)[O-])cc(Br)c2O)C(=O)N1,0.835% (inactive)
5,CSc1nnc2n(/N=C/c3ccc(F)cc3)cnn12,-3.69% (inactive)
6,CC(C)CC(NS(=O)(=O)c1ccc2c(c1)oc(=O)n2C)C(=O)N1CCC(C)CC1 (configuration not stated),-0.109% (inactive)
7,COc1cc(Nc2cc(N3CCN(c4ccc(F)cc4)CC3)c3noc4c3c2C(=O)c2ccccc2-4)cc(OC)c1OC,5.65% (active)
8,O=C(Nc1ccc(N2CCCC2=O)cc1)c1cncc(Br)c1,5.11% (active)
9,CC(Nc1n[nH]c(=O)[nH]c1=O)C(=O)N/N=C/c1cccnc1 (configuration not stated),-0.752% (inactive)
10,O=[N+]([O-])c1ccc(OCc2nnc(SCCN3CCOCC3)n2-c2ccccc2)cc1,0.574% (inactive)
11,COCC1CCN(C(=O)c2cc(COc3ccc4ncccc4c3)on2)C1 (configuration not stated),2.98% (inactive)
12,O=C(Cc1cccc2ccccc12)Nc1ncn[nH]1,0.255% (inactive)
13,Cc1cc(N2CCOCC2)ccc1C=C1C(=O)c2ccccc2C1=O,5.28% (active)
14,O=C(O)c1cccc(-n2[nH]c(=O)ccc2=O)c1,-1.37% (inactive)
15,COc1cc(C(C)=Nc2c(C)n(C)n(-c3ccccc3)c2=O)cc(O)c1OC,5.37% (active)
16,C=CCSC1=C(C#N)C(c2ccc(Cl)cc2Cl)CC(=O)N1 (configuration not stated),5.51% (active)
17,O=C(CCCOc1ccc(Cl)cc1)NCc1ccco1,-1.43% (inactive)
18,COc1ccc(S(=O)(=O)N(C)CC(=O)NCc2ccccn2)cc1C,2.7% (inactive)
19,CCC(CC)C(=O)Nc1ccc(S(=O)(=O)Nc2ncccn2)cc1,-0.125% (inactive)
20,CCc1cccc(C)c1NC(=O)/C=C/C(=O)O,0.671% (inactive)
21,CCCNc1ncnc2c1nc(Nc1cccc(N(C)C)c1)n2C(C)C,-1% (inactive)
22,CCCN1C(=O)C(NS(=O)(=O)c2ccc(N)cc2)(C(F)(F)F)C(C(=O)OC)=C1C (configuration not stated),6.6% (active)
23,O=C(CCc1nc2ccccc2[nH]1)N1CCC2(CC1)OCc1cc(Cl)ccc1O2,-0.0529% (inactive)

row,SMILES,activation
1,COc1cc(NC(=O)c2sc3ncnc(N4CCCCC4)c3c2C)cc(OC)c1OC,5.99% (active)
2,Cc1ccc(C)c(NC(=O)CN(c2cccc(C)c2C)S(C)(=O)=O)c1,0.883% (inactive)
3,CC(=O)N(C)c1ccc(N=Cc2ccc3ccccc3c2)cc1,-0.522% (inactive)
4,Cc1cc(C)cc(NC(=O)C(CC(C)C)NS(=O)(=O)c2ccc3c(c2)oc(=O)n3C)c1 (configuration not stated),3.86% (inactive)
5,CCOC(=O)CNC(=O)/C(=C\c1ccc2c(c1)OCO2)NC(=O)c1ccccc1OC,2.88% (inactive)
6,Cc1ccc(N2C(=O)C3ON(c4ccc(Cl)cc4)C(c4ccco4)C3C2=O)cc1 (configuration not stated),-1.12% (inactive)
7,C#CCOc1ccc(C=C2C(=O)NC(=S)NC2=O)cc1Cl,-0.112% (inactive)
8,C=CCSc1nc2c(c(=O)n1CC1CCCC1)C1(CCCC1)Cc1ccccc1-2,0.419% (inactive)
9,CN1CCN(c2ccc(-c3nc4ccc(C(=O)NCc5ccccc5)cc4s3)cc2)CC1,-0.195% (inactive)
10,O=C(Nc1ccc(-c2nnc3n2CCCCC3)cc1)c1ccc(Br)o1,-0.517% (inactive)
11,COc1ccc(C(=O)Cc2cc3ccccc3oc2=O)c(OC)c1,8.65% (active)
12,CCc1nc2sc3c(c2c2nnc(SCC(=O)NCc4ccco4)n12)CCCC3,-0.144% (inactive)
13,CC(C)(C)C(=O)Nc1ccnn1C1CCN(Cc2ccccc2C(F)(F)F)CC1,0.711% (inactive)
14,CC(C)(C)NC(=O)C1CC(c2ccccc2Cl)=NO1 (configuration not stated),1.12% (inactive)
15,Cc1ccc(-c2nnc(NCc3ccccc3)c3ccccc23)cc1S(=O)(=O)N1CCOCC1,-0.185% (inactive)
16,CCc1cccc(OCC(=O)Nc2ccc3c(c2)OCCO3)c1,-1.18% (inactive)
17,CN(C)c1cccc(Nc2nc3ccc(C(=O)Nc4ccc(N5CCOCC5)cc4)cc3s2)c1,-1.45% (inactive)
18,CCc1nc2ccccc2c2nn(CC(=O)NCCc3ccc(OC)c(OC)c3)c(=O)n12,0.488% (inactive)
19,Cc1[nH][nH]c(=O)c1C(c1ccc(-c2ccc(F)cc2[N+](=O)[O-])o1)c1c(C)[nH][nH]c1=O,6.05% (active)
20,CCN1C(=O)CC(C(=O)OC)C12CCN(Cc1ccc(OC)c(OC)c1)CC2 (configuration not stated),2.97% (inactive)
21,Cc1ccc(C)c(NC(=O)C(Cc2ccccc2)N2C(=O)c3cccc([N+](=O)[O-])c3C2=O)c1 (configuration not stated),1.63% (inactive)
22,CN(CC(=O)Nc1ccccc1Cl)S(=O)(=O)c1ccc(F)cc1,-1.27% (inactive)
23,COc1ccc(-c2coc3cc(OC4OC(COC5OC(C)C(O)C(O)C5O)C(O)C(O)C4O)cc(O)c3c2=O)cc1 (configuration not stated),-0.0364% (inactive)

row,SMILES,activation
1,COc1ccc(C(=O)C2CCCN(S(=O)(=O)c3cccc(C)c3)C2)c(C)c1 (configuration not stated),5.47% (active)
2,COc1ccc(NC(=O)C23CCC(C)(C(=O)C2)C3(C)C)c(OC)c1 (configuration not stated),0.482% (inactive)
3,COc1cc(/C=C2/C(=N)N3N=C(CC(C)C)SC3=NC2=O)ccc1OC(=O)c1ccc(F)cc1,-0.0343% (inactive)
4,O=C(CN1CCOCC1)Nc1ncc(Cc2cc(Cl)cc(Cl)c2)s1,-0.516% (inactive)
5,Cc1c(C(=O)Oc2ccccc2)sc2ncn(Cc3ccccc3F)c(=O)c12,1.05% (inactive)
6,O=C(Cn1c(=S)nc2ccccn21)N1CCc2ccccc2C1,7.33% (active)
7,CCOC(=O)c1sc2nc(SCC(=O)NCc3ccccc3Cl)n(Cc3ccc(Cl)cc3)c(=O)c2c1C,-0.0258% (inactive)
8,COc1cccc(NC(=O)N2CCc3nc(-c4ccncc4)nc(N4CCCCC4)c3C2)c1,-2.11% (inactive)
9,CCC(CC)C(=O)Nc1cccc(F)c1,4.27% (inactive)
10,Cc1nc(N2CCN(C)CC2)c2c(C)c(C(=O)NC3CCCCC3)sc2n1,0.833% (inactive)
11,O=C(NCc1ccccc1)N(CCN1CCCC1)Cc1cc2cc3c(cc2[nH]c1=O)OCO3,-0.475% (inactive)
12,CC(C)C(=O)NC(C)c1nnc2n1CCN(Cc1ccc3cccnc3c1)CC2 (configuration not stated),5.04% (active)
13,CCN(CC)C(=O)C1CCCN(c2cc(Nc3ccccc3)nc(N)n2)C1 (configuration not stated),1.77% (inactive)
14,C/C(N)=C1\C(=O)C(=O)N(C)C1c1ccccc1 (configuration not stated),-1.33% (inactive)
15,CCOC(=O)c1sc(NC(=O)C(C)Sc2nnc(CNC(=O)c3ccc(OC)cc3)n2Cc2ccccc2)c(C(=O)OCC)c1C (configuration not stated),-1.72% (inactive)
16,C=CCn1c(SCC(=O)NCc2ccco2)nc2sc3c(c2c1=O)CCC(C)C3 (configuration not stated),-1.7% (inactive)
17,CCC(Cc1ccccc1)NC(=O)c1ccco1 (configuration not stated),0.495% (inactive)
18,O=C1c2ccccc2C(=O)N1CNc1ccc(Cc2ccncc2)cc1,-0.716% (inactive)
19,O=C1CCCC2=C1C(c1ccccc1[N+](=O)[O-])c1c([nH]c(=O)[nH]c1=O)N2 (configuration not stated),-0.211% (inactive)
20,Cn1c(SCC(=O)NCc2cccs2)nnc1C1CC1,0.896% (inactive)
21,O=C(CNC(=S)N(Cc1cccs1)C1CCCCC1)NCCC1=CCCCC1,2.8% (inactive)
22,O=C(Nc1nc2c(ccc3ccccc32)s1)c1cccc(Oc2ccccc2)c1,1.27% (inactive)
23,CCOc1ccccc1CNCC(C)O (configuration not stated),-1.22% (inactive)
